# Screening results deposited in PubChem by The Scripps Research Institute Molecular Screening Center.
# DAX1 inh-1 – DAX1 (NR0B1) inhibitors on StAR promoter, primary screen, cell-based, luminescence, SF-1 (NR5A1), full-length DAX-1; AID 652010, 2013; HEK293T StAR-luciferase reporter, SF-1/DAX-1 repression relief; 1.1% of 370,000 active; inhibition, % at 6.8 µM;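 active = inhibition above the mean over all tested compounds plus 3 SD, cut at about 3.6% in these data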;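 note: 0% = DAX-1 cells with DMSO and 100% = cells lacking DAX-1 with DMSO; higher inhibition means more luminescence from relief of DAX-1 repression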
# DAX1 inh-2 – DAX1 (NR0B1) inhibitors, primary screen, cell-based, HEK293, Gal4-DAX1, luciferase luminescence. Nuclear receptor subfamily 0 group B member 1 (Homo sapiens), P51843. HEK293 Gal4-DAX1 luciferase reporter. inhibition, % at 6.75 µM. 0.99% of 340,000 active;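 active = inhibition above the mean over all tested compounds plus 3 SD, cut at about 4.2% in these data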;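 note: 0% = DAX1-transfected cells with DMSO and 100% = empty-vector control cells with DMSO; inhibition shows as a rise in luminescence from relieved DAX1 repression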
# ssDAF12 agonist – S. stercoralis DAF-12 nuclear receptor activators, primary screen, cell-based, luminescence, HEK293, GRIP1 co-expression, lit1-tk-luc; Nuclear hormone receptor DAF-12 (Strongyloides stercoralis); HEK293 ssDAF-12/GRIP1 lit1-tk-luc reporter; % of 3 µM dafachronic acid response; activation, % at 6.8 µM; 1% of 370,000 active;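 active = activation above the mean over all tested compounds plus 3 SD, cut at about 0.9% in these data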;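 note: 0% = DMSO-only wells and 100% = 3 µM delta7-dafachronic acid wells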
# hcDAF-12 act – H. contortus DAF-12 nuclear receptor activators, primary screen, cell-based, luminescence, HEK293, lit1-tk-luc reporter; AID 652067, 2013; HEK293 hcDAF-12 lit1-tk-luc reporter; 0% DMSO, 100% Δ7-dafachronic acid; activation, % at 6.8 µM; 1.4% of 370,000 active;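 active = activation above the mean of all tested compounds plus 3 SD, cut at about 5.5% in these data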;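 note: 100% = response to 3 µM Δ7-dafachronic acid high control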
# hgDAF12 agonist – H. glycines DAF-12 receptor agonists, primary screen, cell-based, luminescence, HEK293, GAL4 fusion, UAS-luciferase; HEK293 GAL4-hgDAF12 UAS-luciferase reporter, agonist luminescence; normalized to butyrate control; activation, % at 6.8 µM; 1.8% of 370,000 active; AID 687014, 2013;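 active = activation above a cutoff set at the mean of all screened compounds plus 3 SD, cut at about 10% in these data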;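 note: 0% = DMSO wells and 100% = sodium butyrate wells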
# hgDAF12 ag – H. glycines DAF-12 receptor agonists, confirmation, cell-based, luminescence, HEK293, GAL4-LBD fusion; HEK293 GAL4-hgDAF12 luciferase reporter, agonist mode; percent of butyrate response; shares compounds with hgDAF12 agonist; activation, % at 6.8 µM; 80% of 3,300 active;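 active = mean activation over triplicate wells above the hit cutoff derived from the earlier primary screen, cut at about 11% in these data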;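 note: 0% = DMSO low control and 100% = 2 mM sodium butyrate high control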
# LXRb DAF12 ctr – LXR agonists, Gal4 luciferase reporter, confirmation, counter-screen for hgDAF-12 agonist project, cell-based, luminescence, HEK293, H. glycines campaign | shares compounds with hgDAF12 agonist | 24 h | activation, % at 6.8 µM | 3,300 tested, under 10 active | AID 743051, 2013;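 active = mean activation of the triplicate above a set limit carried over from the primary screen, none filed active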
# Target sequence (P55055 whole entry, looked up, the tested form may be a part): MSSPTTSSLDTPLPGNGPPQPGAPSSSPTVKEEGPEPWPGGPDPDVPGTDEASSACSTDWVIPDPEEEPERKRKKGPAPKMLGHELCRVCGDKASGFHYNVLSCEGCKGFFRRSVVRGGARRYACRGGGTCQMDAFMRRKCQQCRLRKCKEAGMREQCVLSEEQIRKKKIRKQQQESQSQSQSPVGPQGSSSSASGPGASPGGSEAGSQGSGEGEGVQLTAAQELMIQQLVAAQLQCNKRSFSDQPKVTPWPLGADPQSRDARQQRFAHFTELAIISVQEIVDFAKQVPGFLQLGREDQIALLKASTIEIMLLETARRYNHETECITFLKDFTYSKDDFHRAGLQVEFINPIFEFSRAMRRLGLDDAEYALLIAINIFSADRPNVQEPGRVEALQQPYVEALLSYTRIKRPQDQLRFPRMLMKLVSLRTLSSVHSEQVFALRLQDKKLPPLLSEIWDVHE
# Starred values were filed as active, the others as inactive; x = no result given. Shown are actives, neighbours in structure and some others; about 4.1% of the full set was active somewhere.
SMILES,DAX1 inh-1,DAX1 inh-2,ssDAF12 agonist,hcDAF-12 act,hgDAF12 agonist,hgDAF12 ag,LXRb DAF12 ctr
COc1ccc(Nc2oc(-c3ccc(OC)cc3)nc2C#N)cc1,1,0,-1,1,7,x,x
Cc1ccc(C2C(C(=O)O)c3ccccc3C(=O)N2C)c(C)c1 (stereo unspecified),1,0,-1,0,-2,x,x
CC1(C(=O)OCC(=O)c2c[nH]c3ccccc23)CC1(Cl)Cl (stereo unspecified),2,1,1.6*,5,14*,15*,0
Cn1c(=O)c(C(=O)CN2CCCc3ccccc32)c(N)n(Cc2ccccc2)c1=O,0,0,0,3,0,x,x
Cc1nc(-c2ccccc2)nc(Cl)c1Cl,0,1,-1,-2,-3,x,x
COc1ccc(CCN(C)C(=O)C2CCN(Cc3ccc(C)cc3)CC2)cc1OC,0,0,-2,-1,-3,x,x
NNC(=O)CSc1nc(-c2ccccc2)cn1-c1ccccc1,0,-2,-2,-2,-7,x,x
Nc1ccc2nc(SCc3cccc(F)c3)sc2c1,0,0,-1,2,16*,12*,1
Nc1nc(Nc2cccc(F)c2)nc2ccccc12,1,3,0,6.1*,14*,16*,1
Clc1ccccc1-c1nnc(-c2ccc3c(c2)OCO3)o1,4,3,1,5.8*,19*,15*,1
NC(=O)c1c(N)[nH]c(C(=O)c2ccccc2)c1-c1ccccn1,x,x,-1,-1,0,x,x
CCOC(=O)Nc1ccc2c(c1)C(=NO)c1ccccc1-2,3,3,1,4,18*,13*,1
CC(=O)Nc1c(O)nc(SCC(=O)Nc2ccc(C(C)=O)cc2)[nH]c1=O,0,1,-1,3,14*,12*,0
CCOC(=O)CSC1=C(C#N)C(c2ccc(Cl)cc2)CC(=O)N1 (stereo unspecified),-1,-1,-2,-2,2,x,x
CSCC[C@H](N)C(=O)N1CCC(C(=O)N[C@@H](C)C(=O)NCc2ccc(F)cc2)CC1,0,3,-2,1,1,x,x
N/C(=N\NC(=O)c1cccs1)c1cc2cc(Cl)ccc2oc1=O,3,0,-2,5,19*,2,0
O=C(Nc1ccc2c(c1)CCC2)c1cnc(Cl)c(Cl)c1,2,2,1.1*,4,15*,19*,1
O=C(c1cccc(Cl)c1)N1CCN(c2ccc3c(c2)C2CC3CCN2C(=O)OCc2ccccc2)CC1 (stereo unspecified),-2,x,-1,0,3,x,x
Cc1cn(CCC(=O)Nc2ccc(N3CCOCC3)cc2)c2ccccc12,1,1,-1,2,7,x,x
O=C(Nc1nc(-c2cc(F)ccc2F)cs1)c1ccccn1,-1,0,-1,2,4,x,x
CCCn1c(NC(=O)c2ccc(C)cc2)nc2ccccc21,0,0,-1,-1,4,x,x
CCOC(=O)[C@]12CCCCC/C=C\1N(Cc1ccc(OC)cc1)C(=O)[C@H]2CC(=O)NCCc1ccccc1OC,0,x,-2,-3,-2,x,x
COCCCN1C(=O)[C@H](CC(=O)N2CCC(c3ccccc3)CC2)[C@]2(C(=O)OC)CCCCC=C12,0,x,0,-2,5,x,x
O=C(Nc1cccc(Cc2ccccc2)c1)Nc1cccc2[nH]c([C@@H]3O[C@H](CO)[C@@H](O)[C@H](O)[C@H]3O)nc12,1,x,-2,-2,-4,x,x
Cc1ccccc1-c1nc2ccccc2[nH]1,2,2,-1,1,9,x,x
SMILES,DAX1 inh-1,DAX1 inh-2,ssDAF12 agonist,hcDAF-12 act,hgDAF12 agonist,hgDAF12 ag,LXRb DAF12 ctr
COc1ccc(C(O)c2nc(-c3cccs3)cs2)cc1 (stereo unspecified),0,x,-1,1,-1,x,x
O=C(Nc1ccc2c(c1)CCC2)c1cccs1,3,1,1.2*,3,16*,17*,1
Cc1cc(OCC(=O)Nc2c(C(C)C)cccc2C(C)C)no1,-1,1,-1,-1,20*,0,0
COc1nc(-c2ccccc2)nnc1-c1ccccc1,3,2,1.3*,15*,15*,20*,1
CN(C)c1ccc(/C=N/N=C/c2ccccc2O)cc1,3,4,1.9*,4,16*,6,1
Cc1nc2sc(-c3ccccc3)nn2c(=O)c1Br,3,0,-1,4,16*,17*,1
O=C(N/N=C/C(Cl)=C\c1ccccc1)c1cccs1,2,3,1.4*,4,18*,16*,1
Cc1cc(C)n(-c2nnc(NC34CC5CC(CC(C5)C3)C4)nn2)n1,3,1,1,5,13*,15*,1
Cn1cc(C2N3CC4(C)CN2CC(C)(C3)C4=O)c2ccccc21 (stereo unspecified),-1,2,-1,-1,16*,1,0
CCOC(=O)Cc1ccc2sc(-c3ccccc3)nc2c1,3,4,0,4,13*,14*,1
O=C(/C=C/c1ccc2c(c1)OCO2)Nc1ccc(Cl)cn1,4.3*,0,-1,3,15*,13*,1
COc1ccc(C(=O)Nc2ccc(NC(=O)c3ccco3)cc2)cc1,0,1,-1,-4,-2,x,x
CC(=O)c1ccc(OCc2cc(C(=O)N3CCN(c4ccccc4)CC3C)no2)cc1 (stereo unspecified),3,2,-1,6.1*,21*,18*,1
COC(=O)c1ccc(OS(=O)(=O)N(C)C)cc1,1,1,0,1,20*,6,0
O=C(COc1ccc(Br)cc1Cl)NC(=S)N1CCc2ccccc21,1,-1,1.0*,6.2*,13*,4,0
Cc1ccc(Cc2c(-c3cccc(Br)c3)nc3ccc(Br)cn23)cc1,3,x,-1,1,6,x,x
Nc1ccc(CCc2nc3ccccc3o2)cc1,4,1,-1,2,13*,13*,1
Cc1nc2cc(NC(=O)Nc3cccc4ccccc34)ccc2n1C,3,2,0,2,18*,12*,1
COc1cc(OC)c(C(=O)NCC(c2cccs2)N(C)C)cc1OC (stereo unspecified),x,0,x,x,x,x,x
Cc1cc(NC(=O)CN2C(=O)NC3(CCCCC3C)C2=O)no1 (stereo unspecified),0,-1,-1,-2,0,x,x
O=C(NNC(=O)c1cccc(-n2cccc2)c1)c1ccccc1,3,1,-1,0,3,x,x
CCCCNC(=O)C(CC)(ONc1ccccc1C(F)(F)F)c1ccccc1OC (stereo unspecified),0,1,-1,0,2,x,x
